{
  "source": "PubChem BioAssay (Tox21)",
  "note": "“And” between values parts separate entries of the source, which are not always exact repeats. Identical values can stand only once. Inconclusive results are not listed. Where a call stands in place of a potency, no number is given. Some compounds were tested as several samples or in several runs, with calls that do not always agree. The source made the active and inactive calls. Calls come from the whole dose curve; as a rule, active = well fitted inhibition curve with a large enough effect in the repeat runs; inconclusive = weak or mixed curves; inactive = no such curve, though single readings can be large or run the other way. Potency is the fitted concentration of half-maximal effect.",
  "data": [
    {"biological_target": "Aromatase (Homo sapiens) (UniProt P11511)", "sequence (P11511 whole entry, looked up)": "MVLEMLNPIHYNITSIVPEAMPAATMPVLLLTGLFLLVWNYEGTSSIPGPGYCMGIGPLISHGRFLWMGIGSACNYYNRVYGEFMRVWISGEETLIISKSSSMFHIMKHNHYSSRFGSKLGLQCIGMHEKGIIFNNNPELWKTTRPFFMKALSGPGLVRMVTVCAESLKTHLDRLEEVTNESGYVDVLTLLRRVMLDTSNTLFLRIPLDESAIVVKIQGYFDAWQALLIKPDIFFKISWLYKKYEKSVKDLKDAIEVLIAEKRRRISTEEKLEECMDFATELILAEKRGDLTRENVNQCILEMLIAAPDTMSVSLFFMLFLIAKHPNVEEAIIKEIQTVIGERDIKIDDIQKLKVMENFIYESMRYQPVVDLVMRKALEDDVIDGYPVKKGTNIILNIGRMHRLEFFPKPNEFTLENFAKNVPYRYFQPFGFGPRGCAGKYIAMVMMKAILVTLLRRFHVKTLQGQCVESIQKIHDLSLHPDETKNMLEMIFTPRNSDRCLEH", "assay": "qHTS assay to identify aromatase inhibitors (AID 743083); note: nearly all actives have a fitted effect of over 55% in size", "details": "MCF-7 aro ERE, testosterone-driven ERE luciferase, 24 h; series mostly up to 70.3 µM; activity, negative = inhibition: at the top concentration", "values": [
      {"smiles": "COc1ccc2cc(S(=O)(=O)N[C@H](CC(=O)N[C@H](Cc3ccc(CN4[C@H](C)CCC[C@@H]4C)cc3)C(=O)N(C)C(C)C)c3ccc4c(c3)OCO4)ccc2c1", "Potency": "46 µM (active)"},
      {"smiles": "Cc1cc(=O)oc2cc(O)ccc12", "Potency": "inactive"},
      {"smiles": "O=C1OC2(c3ccccc31)c1cc(Br)c(O)c(Br)c1Oc1c2cc(Br)c(O)c1Br", "Potency": "inactive"},
      {"smiles": "CN(C)CCOC(C)(c1ccccc1)c1ccccn1", "note": "(stereo not drawn)", "Potency": "inactive"},
      {"smiles": "O=C(Nc1ncc([N+](=O)[O-])s1)c1cccs1", "activity, negative = inhibition": "-10.3% (inactive)"},
      {"smiles": "CN1CCC[C@H]1c1cccnc1", "Potency": "inactive"},
      {"smiles": "CC(=O)C(=O)O", "Potency": "inactive"},
      {"smiles": "CC(=O)CCC(=O)O", "Potency": "inactive"},
      {"smiles": "Nc1ccc(O)c([N+](=O)[O-])c1", "activity, negative = inhibition": "25% (inactive)"},
      {"smiles": "O=C(O)CC(O)C(=O)O", "note": "(stereo not drawn)", "Potency": "inactive"},
      {"smiles": "C=C(C)C(=O)OCC(C)O", "note": "(stereo not drawn)", "Potency": "inactive"},
      {"smiles": "Cc1cc(C)nc(NS(=O)(=O)c2ccc(N)cc2)n1", "Potency": "inactive"},
      {"smiles": "CCCCC(CC)C(=O)O", "note": "(stereo not drawn)", "Potency": "inactive"},
      {"smiles": "CCCCCCCCCCCC[N+](C)(C)Cc1ccccc1", "Potency": "29.8 µM (active) and 42.4 µM (active) and 37.4 µM (active)"},
      {"smiles": "CCN(Cc1c(F)cccc1Cl)c1c([N+](=O)[O-])cc(C(F)(F)F)cc1[N+](=O)[O-]", "Potency": "27.3 µM (active)"},
      {"smiles": "NC(=O)c1cccnc1", "Potency": "inactive"},
      {"smiles": "O=S1(=O)OC(c2ccc(O)cc2)(c2ccc(O)cc2)c2ccccc21", "Potency": "inactive"},
      {"smiles": "CCc1nc(N)nc(N)c1-c1ccc(Cl)cc1", "Potency": "inactive and 55.3 µM (active)"},
      {"smiles": "CN(N=O)C(=O)N[C@@H]1[C@@H](O)[C@H](O)[C@@H](CO)O[C@@H]1O", "Potency": "inactive"},
      {"smiles": "NC1CCCCC1", "Potency": "inactive"},
      {"smiles": "NS(=O)(=O)O", "Potency": "inactive"},
      {"smiles": "C=CCc1ccc(O)c(OC)c1", "Potency": "inactive"},
      {"smiles": "CC(C)NCC(O)c1ccc(O)c(O)c1", "note": "(stereo not drawn)", "Potency": "inactive"}
    ]}
  ]
}
